From PubChem
JMJD2A Tudor inh = qHTS Assay for Inhibitors of JMJD2A-Tudor Domain; Lysine-specific demethylase 4A (Homo sapiens), O75164; AlphaScreen JMJD2A-Tudor / H3K4me3 peptide binding; AID 504339, 2011; Potency, µM (highest dose often 114 µM), most hits filed as inhibitors; 390,000 tested, 4.4% active; also: nearly all actives have a fitted effect of over 50% in size
Target sequence (O75164 whole entry, looked up, the tested form may be a part): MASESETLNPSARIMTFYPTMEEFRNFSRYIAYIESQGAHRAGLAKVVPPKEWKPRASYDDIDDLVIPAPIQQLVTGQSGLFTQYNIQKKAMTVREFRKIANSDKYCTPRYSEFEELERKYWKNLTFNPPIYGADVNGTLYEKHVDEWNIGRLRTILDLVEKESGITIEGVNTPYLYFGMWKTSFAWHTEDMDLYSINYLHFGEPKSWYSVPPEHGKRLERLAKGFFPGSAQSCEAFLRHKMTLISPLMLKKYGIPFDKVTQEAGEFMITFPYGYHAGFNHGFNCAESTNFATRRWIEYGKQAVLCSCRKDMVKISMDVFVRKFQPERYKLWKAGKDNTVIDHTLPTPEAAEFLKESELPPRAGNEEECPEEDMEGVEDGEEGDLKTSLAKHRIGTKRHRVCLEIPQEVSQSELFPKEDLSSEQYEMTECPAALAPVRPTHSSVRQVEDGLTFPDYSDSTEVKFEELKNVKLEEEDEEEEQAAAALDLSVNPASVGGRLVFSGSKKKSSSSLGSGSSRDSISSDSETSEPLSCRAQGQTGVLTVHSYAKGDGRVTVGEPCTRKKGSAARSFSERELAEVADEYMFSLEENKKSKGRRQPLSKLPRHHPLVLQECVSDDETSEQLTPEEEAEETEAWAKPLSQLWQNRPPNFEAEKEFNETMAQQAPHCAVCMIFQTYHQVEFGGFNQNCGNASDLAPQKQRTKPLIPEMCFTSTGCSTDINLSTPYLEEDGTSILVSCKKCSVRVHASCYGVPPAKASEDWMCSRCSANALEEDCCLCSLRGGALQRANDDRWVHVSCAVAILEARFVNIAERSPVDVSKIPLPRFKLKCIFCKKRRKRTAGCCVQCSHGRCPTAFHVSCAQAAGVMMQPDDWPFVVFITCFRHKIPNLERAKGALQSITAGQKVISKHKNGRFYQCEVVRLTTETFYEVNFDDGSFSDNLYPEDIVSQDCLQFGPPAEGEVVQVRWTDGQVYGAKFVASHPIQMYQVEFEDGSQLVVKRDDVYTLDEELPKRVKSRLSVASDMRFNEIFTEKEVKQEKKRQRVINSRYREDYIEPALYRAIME
HP1b binding inh = HTS for Inhibitors of HP1-beta Chromodomain Interactions with Methylated Histone Tails. Chromobox protein homolog 1 (Homo sapiens), P83916. AlphaScreen HP1-beta / biotin-H3K9me3 peptide binding. Potency, µM (highest dose often 114 µM), actives largely listed as inhibitors. 390,000 tested, 0.56% active. AID 540317, 2011; also: nearly all actives have a fitted effect of over 70% in size
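AlphaScreen: HP1-beta (50 nM) preformed 30 min with biotin-H3(1-18)K9me3 peptide (50 nM) in PBS pH 7.4, 0.01% Tween-20. Compound added for 30 min at RT, then streptavidin donor/nickel chelate acceptor beads (10 ug/mL) for 30 min.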
G9a block = qHTS Assay for Inhibitors of Histone Lysine Methyltransferase G9a; Potency, µM (series often up to 102 µM), hits mostly inhibitors; G9a H3K9 monomethylation, AlphaScreen, 2 h; Histone-lysine N-methyltransferase EHMT2 (Homo sapiens), Q96KQ7; AID 504332, 2011; 350,000 tested, 8.8% active; also: nearly all actives have a fitted effect of over 75% in size
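AlphaScreen detection with an anti-monomethyl H3K9 antibody quantified product after a 2 h room-temperature reaction containing 500 nM biotinylated H3K9 peptide, 20 µM SAM and 20 nM enzyme, which had been preincubated 15 min with compound.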
BAZ2B block = qHTS Assay for Inhibitors of BAZ2B | Bromodomain adjacent to zinc finger domain protein 2B (Homo sapiens), Q9UIF8 | AlphaScreen BAZ2B-H3K14Ac peptide displacement | Potency, µM (series often up to 114 µM), actives largely listed as inhibitors | 360,000 tested, 4.4% active; also: nearly all actives have a fitted effect of over 60% in size
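BAZ2B (50 nM) with biotin-H3(5-23)K14Ac peptide (50 nM) in PBS pH 7.4, 0.01% Tween-20, preformed 30 min, then compound 30 min at room temperature; top concentration 110uM. AlphaScreen streptavidin donor/nickel chelate acceptor beads (10 ug/mL final), 20 min dark, signal read.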
Sfp inh = qHTS Assay for Inhibitors of Bacillus subtilis Sfp phosphopantetheinyl transferase (PPTase). 310,000 tested, 3.5% active. AID 1490, 2009. 4'-phosphopantetheinyl transferase ffp (Bacillus subtilis), Q9F4F7. Potency, µM, most hits filed as inhibitors. Biochemical Sfp PPTase activity, qHTS;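 also: the enzyme is Sfp with the accession as filed and its product quenches rhodamine fluorescence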
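Sfp 15 nM + cpd, 15 min RT; start w/ rhodamine-CoA 5 uM, BHQ-2-YbbR 12.5 uM (final); 50 mM Hepes pH 7.6, 10 mM MgCl2, 0.01% NP-40, 0.01% BSA; read 525/598 nm at 0 and 30 min.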
L3MBTL1 inh = qHTS Assay for the Inhibitors of L3MBTL1. Lethal(3)malignant brain tumor-like protein 1 (Homo sapiens), Q9Y468. AlphaScreen L3MBTL1–H3K9me1 peptide binding. Potency, µM (highest dose often 57.1 µM), most hits filed as inhibitors. 230,000 tested, 0.66% active. AID 485360, 2010; also: nearly all actives have a fitted effect of over 60% in size
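L3MBTL1 50 nM + b-AHA-H3(1-15)K9me1 75 nM, 30 min RT; compound added, 30 min RT; streptavidin donor/Ni-chelate acceptor beads 10 ug/mL each final, 30 min RT dark; AlphaScreen read.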
Numbers stand for hits; ! = not active in a repeat; [ ] = remark or other dose. Compounds with a hit are over-represented: about 12% of the library has one in this group of screens. Calls follow the shape of the dose curve; as a rule, active = well fitted curve in the direction sought with a large enough effect; inconclusive = small, poorly fitted or top-dose-only effect, or another doubt; inactive = no such curve, though single readings can be large; an effect the other way counts as inactive or inconclusive.

What do the screens show for `CCN1/C(=C2\OC(=S)N(C)C2=O)C=Cc2ccccc21`?
JMJD2A Tudor inh: inactive; HP1b binding inh: inactive; G9a block: inactive; Sfp inh: inactive

How did CCN1C(C)=C(C(=O)OC)C(c2ccccc2)N2C(=O)[C@](O)(C(=O)OC)CC(C(C)=O)=C12 (stereo not given in full) do in these assays?
Sfp inh: inactive

How did CC1(C)C(c2cccs2)=[N+]([O-])C2(CCCCC/C2=N\NC(N)=S)N1O (stereo not given) do in these assays?
JMJD2A Tudor inh: inactive; HP1b binding inh: inactive; G9a block: inactive; BAZ2B block: inactive; Sfp inh: 89µM

What do the screens show for `CC1CCN(C(=O)C2CCN(CC(C)c3ccccc3)CC2)CC1` (stereo not given)?
JMJD2A Tudor inh: inconclusive; HP1b binding inh: inconclusive; G9a block: inconclusive; BAZ2B block: inactive; Sfp inh: inactive; L3MBTL1 inh: inactive

How did CN(C)C(=O)c1ccc(NC(=O)c2cc(-c3ccco3)nc3ccccc23)cc1 do in these assays?
JMJD2A Tudor inh: 39.8µM; HP1b binding inh: inconclusive; G9a block: inactive; BAZ2B block: inactive; Sfp inh: inactive

What do the screens show for `COc1ccc(CCNC(=O)Cn2nc(C)c3c(C)n(-c4ccc(C)cc4)nc3c2=O)c(OC)c1`?
JMJD2A Tudor inh: inconclusive; HP1b binding inh: inactive; G9a block: inconclusive; BAZ2B block: 50µM; L3MBTL1 inh: inactive

Results for Cc1cccc2c1c(N=NC(N)=S)c(O)n2C1OC(CO)C(O)C(O)C1O (stereo not given) ?
JMJD2A Tudor inh: inactive; HP1b binding inh: inactive; G9a block: 35µM; BAZ2B block: inactive; Sfp inh: 50µM; L3MBTL1 inh: inactive

How did O=C(CSc1nnnn1Cc1ccccc1)N1CCN(c2ccccc2)CC1 do in these assays?
JMJD2A Tudor inh: 89.1µM; HP1b binding inh: inactive; G9a block: 44.7µM; BAZ2B block: inactive; Sfp inh: inactive; L3MBTL1 inh: inactive

Results for O=C(NCC1CCCO1)C(c1cccs1)N(Cc1cccs1)C(=O)c1ccc(-c2ccccc2)[nH]1 (stereo not given) ?
JMJD2A Tudor inh: inconclusive; HP1b binding inh: inconclusive; G9a block: inconclusive; BAZ2B block: inconclusive; Sfp inh: inactive; L3MBTL1 inh: inactive

What do the screens show for `CCc1noc(C)c1C(=O)N(CC(C)C)c1c(N)n(Cc2ccccc2)c(=O)[nH]c1=O`?
JMJD2A Tudor inh: inactive; HP1b binding inh: inactive; G9a block: inactive; BAZ2B block: inactive; L3MBTL1 inh: inactive

What do the screens show for `COc1ccccc1C(=O)Nc1ccc(OCC(=O)N2CC(C)CC(C)C2)cc1` (stereo not given)?
JMJD2A Tudor inh: inactive; HP1b binding inh: inactive; G9a block: inactive[12.7 µM]; BAZ2B block: inactive; L3MBTL1 inh: inactive

What do the screens show for `CN1CCN(c2oc(-c3ccc(OCc4ccc(Cl)cc4)cc3)nc2C#N)CC1`?
JMJD2A Tudor inh: inactive; HP1b binding inh: inactive

Results for C[C@@H](N)C1CCC(C(=O)Nc2ccncc2)CC1 (stereo not given in full) ?
G9a block: 30µM!; Sfp inh: inactive

What do the screens show for `Clc1nc(NCc2cccs2)c2[nH]cnc2n1`?
JMJD2A Tudor inh: inactive; HP1b binding inh: inactive

How did COc1ccc(CNc2ccc([N+](=O)[O-])cc2C)cc1 do in these assays?
JMJD2A Tudor inh: inactive; HP1b binding inh: inactive; G9a block: inactive; BAZ2B block: inactive; Sfp inh: inactive

Results for COc1ccccc1NC(=S)N1CCCc2ccccc21 ?
JMJD2A Tudor inh: inactive; HP1b binding inh: inactive; G9a block: inactive; BAZ2B block: inactive; Sfp inh: inactive; L3MBTL1 inh: inactive

What do the screens show for `CCOc1ccc(C(=O)NCc2nc(-c3ccc(Cl)cc3)no2)cc1OCC`?
JMJD2A Tudor inh: inactive; HP1b binding inh: inactive; G9a block: inactive; BAZ2B block: inactive

How did CCOC(=O)CN1C(=O)S/C(=C/c2cccc([N+](=O)[O-])c2O)C1=O do in these assays?
JMJD2A Tudor inh: inactive[11.4 µM]; HP1b binding inh: inconclusive; G9a block: 35µM; BAZ2B block: inconclusive; Sfp inh: inactive

Results for COc1ccc(C2C(C(=O)c3ccco3)=C(O)C(=O)N2c2nnc(C)s2)cc1OC (stereo not given) ?
JMJD2A Tudor inh: 25µM; HP1b binding inh: inactive; G9a block: 50µM; BAZ2B block: inactive; Sfp inh: inactive

What do the screens show for `CC(C)OC(=O)CC(=O)CSc1nc2c(cc1C#N)CCCC2`?
JMJD2A Tudor inh: inactive; HP1b binding inh: inactive; G9a block: inconclusive; BAZ2B block: inactive; Sfp inh: inactive

Results for COc1ccc(-c2ccc3c(N)c(C(=O)Nc4ccc(C)cc4C)sc3n2)cc1OC ?
JMJD2A Tudor inh: inactive; HP1b binding inh: inactive; G9a block: inconclusive; BAZ2B block: inactive

Results for NC(N)=N/N=C/c1cc([N+](=O)[O-])ccc1O ?
JMJD2A Tudor inh: inactive; HP1b binding inh: inactive; G9a block: inactive; BAZ2B block: inactive; Sfp inh: inactive; L3MBTL1 inh: inactive

Results for CCOC(=O)C1CCCN(CC(=O)Nc2cccc(C(C)=O)c2)C1 (stereo not given) ?
JMJD2A Tudor inh: 22µM; HP1b binding inh: inconclusive; G9a block: 18µM; BAZ2B block: 50µM; Sfp inh: inconclusive; L3MBTL1 inh: inactive

Results for Cc1nnc(CN(C)C(=O)CC2C(=O)NCCN2Cc2ccccc2C)o1 (stereo not given) ?
JMJD2A Tudor inh: inactive; HP1b binding inh: inactive; G9a block: 35.5µM; BAZ2B block: inactive; Sfp inh: inactive

Results for O=C(/C=C/c1ccc(Cl)cc1)c1cccnc1 ?
JMJD2A Tudor inh: inactive; HP1b binding inh: inactive; G9a block: 45µM; BAZ2B block: inactive; Sfp inh: inconclusive

What do the screens show for `Cc1cn(CC(=O)NCc2ccc(N(C)C)cc2)c(=O)[nH]c1=O`?
JMJD2A Tudor inh: inactive; HP1b binding inh: inactive

How did Cc1ccc(-c2nc(NCCN(C)C)c3ccccc3n2)cc1 do in these assays?
JMJD2A Tudor inh: inactive; HP1b binding inh: inactive; G9a block: inactive; BAZ2B block: inactive; Sfp inh: inactive; L3MBTL1 inh: inactive

Results for CC1C(=O)N2CCCc3cc(NC(=O)C(=O)NCc4cccnc4)cc1c32 (stereo not given) ?
JMJD2A Tudor inh: inactive; HP1b binding inh: inactive; G9a block: inactive; BAZ2B block: inactive; L3MBTL1 inh: inactive

How did Cc1ccc(SCCC(=O)OC(C(=O)NC(N)=O)C(C)C)cc1 (stereo not given) do in these assays?
JMJD2A Tudor inh: 11µM; HP1b binding inh: inactive; G9a block: inconclusive; BAZ2B block: inactive; Sfp inh: inactive
